TDP1 cell noCPT: qHTS for Inhibitors of human tyrosyl-DNA phosphodiesterase 1 (TDP1): qHTS in cells in absence of CPT | AID 686978, 2013 | hit rate 15% among 420,000 | Potency, µM (top dose mostly 46.2 µM), inactives show top-dose activity change, negative = growth inhibition, usual class: inhibitors | DT40 Tdp1-/- hTDP1 cells, no CPT, ATP luminescence, 48 h; note: potency is the fitted concentration of half-maximal effect; nearly all actives have a fitted effect of over 55% in size
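Cells were dispensed at 400 per well, compounds added by pin tool, plates incubated ≥48 hr at 37 °C, then CellTiter-Glo added for 30 min at room temperature before luminescence reading. Line: DT40 Tdp1-/- complemented with hTDP1; camptothecin omitted.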
HT1080 IDH1KD tx: qHTS for induction of synthetic lethality in tumor cells producing 2HG: qHTS for the HT-1080-IDH1KD cell line; HT-1080 IDH1 knockdown viability, ATP luminescence, 48 h; Potency, µM (titrated, usually from 46.1 µM), for the others: top-dose activity, negative = toxicity, hits mostly cytotoxic; hit rate 2% among 360,000;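 note: potency is the fitted concentration of half-maximal effect; 0% = DMSO wells and -100% = cell-free medium wells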
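Viability of IDH1-knockdown HT-1080 fibrosarcoma cells was assessed by CellTiter-Glo after 48 h at 37 °C with titrated compound; concentration-effect curves were classified by fit quality and response size.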
IL1B secr inh: qHTS for Inhibitors of Inflammasome Signaling: IL-1-beta AlphaLISA Primary Screen; AID 743279, 2014; THP-1 LPS/ATP IL-1B secretion, AlphaLISA, 16 h; hits give low values; activity change, % at 57.5 µM; hit rate 4.7% among 360,000; in the data active = activity change below about -50%; inconclusive = mostly about -30% to -49%
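THP-1 cells pretreated 1 hr with compounds (up to 57.5 uM final), then stimulated with LPS (250 ng/mL final) plus ATP (1.25 mM final); secreted IL-1B measured by AlphaLISA after 16 hr, decreased signal indicating inhibition.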
DT40 TDP1 CPT: qHTS for Inhibitors of human tyrosyl-DNA phosphodiesterase 1 (TDP1): qHTS in cells in presence of CPT | hit rate 12% among 420,000 | Potency, µM (series often up to 46.2 µM), inactives show at the top dose activity change, negative = growth inhibition, most hits filed as inhibitors | chicken DT40 Tdp1-/-;hTDP1 cells + 20 nM CPT, ATP luminescence, 48 h | AID 686979, 2013; note: potency is the fitted concentration of half-maximal effect; nearly all actives have a fitted effect of over 55% in size
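Chicken DT40 Tdp1-/- cells complemented with human TDP1, 400 cells/well, exposed to compounds plus 20 nM camptothecin for at least 48 h at 37 C; viability read as ATP content by CellTiter-Glo luminescence.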
HT1080NT lethal: qHTS for induction of synthetic lethality in tumor cells producing 2HG: qHTS for the HT-1080-NT fibrosarcoma cell line | HT-1080-NT fibrosarcoma viability, CellTiter-Glo ATP luminescence, 48 h | Potency, µM (titrated, usually from 46.1 µM), without a hit: at the top dose activity, negative = less viability, hits mostly cytotoxic | hit rate 1.6% among 360,000 | AID 686970, 2013;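 note: NT is the 2HG producing partner of a matched IDH1 knockdown line; potency is the fitted concentration of half-maximal effect; 0% = DMSO-treated cells and -100% = media-only wells without cells; nearly all actives have a fitted effect of over 55% in size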
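HT-1080-NT fibrosarcoma cells (2HG-overproducing), 750 cells/well in RPMI with 5% FBS, dosed after 2 h and incubated 48 h at 37C. CellTiter-Glo luminescence normalized to DMSO and no-cell wells; concentration-response curves fitted and classed.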
* = called active by the depositor; i = inactive; u = inconclusive; x = no result shown; [ ] = dose if it differs, or a comment. In the library only some 19% were active in any assay of this set; here they are far more common. Unless noted, calls come from the whole dose curve; as a rule, active = well fitted curve in the direction sought with a large enough effect; inconclusive = small, poorly fitted or top-dose-only effect, or another doubt; inactive = no such curve, though single readings can be large; an effect the other way counts as inactive or inconclusive. Unless noted, % is set by controls: 0 for no effect and ±100 for the full control effect.

SMILES	TDP1 cell noCPT	HT1080 IDH1KD tx	IL1B secr inh	DT40 TDP1 CPT	HT1080NT lethal
Cc1ccccc1S(=O)Cc1ccc(C(=O)N2CCN(c3cccc(C)c3C)CC2)o1 (stereo unspecified)	0.82µM*	x	x	0.65µM*	x
O=C(CN1CCN(S(=O)(=O)c2ccc(Cl)cc2)CC1)c1ccc(O)c(O)c1	8.2µM*	0%	45	12µM*	-7%
Cc1ccc(/C=C/c2ccc(=O)n(Cc3ccccc3Cl)n2)cc1	26µM*	-1%[9.24 µM]	u	16µM*	u
O=C(CCCc1ccccc1)NCc1ccccc1Cl	-16%	8%	-6	-17%	20%
CN(C)CCCN(C(=O)c1ccco1)c1nc(-c2ccc(Cl)cc2)cs1	u	-6%	-54*	u	-21%
CCN1C(=O)C2C(C1=O)N1C(c3cccs3)C3C(=O)N(CC)C(=O)C3N1C2c1cccs1 (stereo unspecified)	9%	14%	22	5%	12%
COc1ccc2nc(C)cc(N/N=C/c3ccc(F)cc3)c2c1	0.92µM*	4.6µM*	-99*	1µM*	2.9µM*
CCc1ccc(NC(=O)c2ccc(CN3CC(=O)N4CCCCC4C3=O)cc2)cc1 (stereo unspecified)	21µM*	x	x	u	x
COc1ccc(-c2nc(CN3CCC(C(=O)N4CCOCC4)CC3)c(C)o2)c(OC)c1	5%	26%	i	10%	10%
Cc1[nH]c2ccccc2c1CCNC(=O)c1ccc2c(c1[N+](=O)[O-])C(=O)c1ccccc1C2=O	2.9µM*	u	-103*	4.6µM*	-17%
CN(CCc1ccccc1)C(=O)c1ccc(NC(=O)Cc2ccc(NC(=O)C3CCN(S(=O)(=O)c4cccc([N+](=O)[O-])c4)CC3)cc2)cc1	9.2µM*	-6%	37	u	u
CCOc1cc(NC(=O)CCl)c(OCC)cc1NC(=O)CCl	1.2µM*	u	-81*	2.9µM*	u
Cc1[nH]c2ccccc2c1/C=C/C(=O)c1ccccc1	u	u	-12	u	-28%
COc1ccc(C2=C(C)C(N3CCN(C(=O)c4ccco4)CC3)=NS2(=O)=O)cc1	17%	6%	-2	-1%	0%
CCOc1ccc(NC(=O)c2cc3c(=O)n(C)c4ccccc4c3n2C)cc1	16µM*	24%	10	8.2µM*	14%
CC(C)(C)c1ccc(Cn2nnc3c(=O)[nH]c(C4CCN(C(=O)Cc5cccs5)CC4)nc32)cc1	21µM*	u	-29	u	u
COCCCNC(=O)Cn1c(=O)n(CC(=O)NCCc2ccc(OC)c(OC)c2)c(=O)c2sccc21	-6%	16%	0	-1%	6%
Cc1cc(OCCCCn2ccnc2)cc(C)c1Cl	21µM*	u	-70*	18µM*	-28%
CC(C)(C)c1nnc(NC(=O)c2cc(-c3ccccc3)nc3ccccc23)s1	-30%	-20%	-15	-7%	-21%
Cc1cccc(N2CCN(C(=O)c3cc(S(=O)(=O)N(C)C)ccc3N3CCCC3)CC2)c1C	u	-18%	-58*	u	-17%
O=S(=O)(NCCc1c[nH]c2ccccc12)c1ccc(F)cc1	-29%	0%	17	0%	5%
CCCCCCCCNC(=O)/C(C#N)=C/c1ccc(SC)cc1	u	0%	2	u	-2%
COCCN1CCN(C(=O)c2cnn(-c3nccc(-c4ccco4)n3)c2C(C)C)CC1	-3%	x	x	16%[9.04 µM]	x
CC(=O)OCCNc1cc(SC(C)C)c2nonc2c1[N+](=O)[O-]	u	-5%	-22	-1%	-18%
COCc1ccc(CN2CCOc3c(cc(-c4cc(C)c5cccc(OC)c5n4)cc3OC)C2)o1	21µM*	x	x	-5%[9.04 µM]	x
SMILES	TDP1 cell noCPT	HT1080 IDH1KD tx	IL1B secr inh	DT40 TDP1 CPT	HT1080NT lethal
Cc1ccnc2nc(C(=O)OCC(=O)N(C)C3CCCCC3)nn12	2%	1%	-5	-4%	-5%
C=CCn1c(O)c(N=Nc2ccccc2)c2ccccc21	u	11%	9	u	-5%
CCn1c(SCC(=O)NCc2ccco2)nnc1C1CCCC1	21%	12%	-14	7%	29%
CCCCN1CC(N2CCCCC2)CS1(=O)=O (stereo unspecified)	6%	4%	-2	10%	3%
Cc1cccc(Cc2c(C)nc3nc(SCC(=O)NCc4ccc(F)cc4)nn3c2C)c1	23µM*	x	x	16µM*	x
COc1ccc(NC(=O)C2Cc3c(-c4ccc(NC(C)=O)cc4)ccnc3O2)cc1OC (stereo unspecified)	u	-25%	-30	u	-21%
N#CCCn1c(=O)c(-c2cccs2)nc2cnc(N3CCOCC3)nc21	7%	x	x	-1%	x
CC(C)CNc1ncnc2c1ncn2[C@H]1CN(CCN2CCOCC2)C[C@@H](CO)O1	-7%	7%	0	-3%	18%
CCOc1cc(C2C(C(=O)OC)=C(C)NC3=C2C(=O)c2ccccc23)cc(Cl)c1O (stereo unspecified)	18µM*	x	x	u	x
O=C(NCc1ccccc1)c1cc(C2CCCCN2C(=O)CCc2ccccc2)on1 (stereo unspecified)	-19%	1%	-11	u	-1%
C=C[C@]1(C)C[C@@H](OC(=O)CSC(C)(C)CNC(=O)[C@H](N)C(C)C)[C@]2(C)[C@H](C)CC[C@]3(CCC(=O)[C@H]32)[C@@H](C)[C@@H]1O	0.27µM*	x	x	0.24µM*	x
CN(Cc1ccco1)C(=O)C1CCCN(c2ncnc3c2nc2n3CCCCC2)C1 (stereo unspecified)	u	-9%	38	u	-1%
CCC(C)c1ccccc1NC(=S)NC(=O)c1ccco1 (stereo unspecified)	13µM*	12%	0	23µM*	4%
O=c1c2c([N+](=O)[O-])cc([N+](=O)[O-])cc2sn1Cc1ccccc1	5.2µM*	u	-105*	5.2µM*	u
O=C(OCc1cn([C@@H]2CN(C(=O)c3cccs3)[C@@H](c3ccccc3)C[C@H]2O)nn1)c1ccccc1	u	1%	1	u	-9%
CCCCN(CC)C(=O)c1nn(-c2ccc(OC)cc2)c(=O)c2c1c1ccccc1n2C	23µM*	x	x	u	x
CCN1C(=O)c2cccc3c(S(=O)(=O)NCc4ccccc4)ccc1c23	u	-4%	-26	u	-6%[9.24 µM]
O=c1c2ccccc2ncn1-c1ccc([N+](=O)[O-])cc1[N+](=O)[O-]	18µM*	5%	-64*	16µM*	-8%
Cc1cccc(N2CCN(C(=O)c3c(-c4ccccc4)noc3C)CC2)c1C	1.5µM*	1.3µM*	32	2.9µM*	1.2µM*
CN(C)c1ccc(/C=N/N2CCN(Cc3ccccc3Cl)CC2)cc1	-10%	4%	-23	-5%	5%
O=C(Cn1cc(C(F)(F)F)ccc1=O)NCc1ccc(F)cc1	9%	18%	0	-2%	17%
Cc1cc(F)ccc1-c1cc(C(=O)NCc2ccccc2)[nH]n1	u	14%	-24	26µM*	12%

High-throughput results: PubChem, National Center for Advancing Translational Sciences (NCATS)
